The text below walks through data of PubChem BioAssay (Tox21).

Inconclusive results are not listed. Entries that show only a call come without a potency. The source made the active and inactive calls. The call rests on the fitted dose curve; in most records, active means well fitted curve in the direction sought with a large enough effect in the repeat runs; inconclusive means weak or mixed curves; inactive means no such curve, though single readings can be large; an effect the other way counts as inactive or inconclusive.

Chain of Androgen receptor (Homo sapiens) (P10275 whole entry, looked up): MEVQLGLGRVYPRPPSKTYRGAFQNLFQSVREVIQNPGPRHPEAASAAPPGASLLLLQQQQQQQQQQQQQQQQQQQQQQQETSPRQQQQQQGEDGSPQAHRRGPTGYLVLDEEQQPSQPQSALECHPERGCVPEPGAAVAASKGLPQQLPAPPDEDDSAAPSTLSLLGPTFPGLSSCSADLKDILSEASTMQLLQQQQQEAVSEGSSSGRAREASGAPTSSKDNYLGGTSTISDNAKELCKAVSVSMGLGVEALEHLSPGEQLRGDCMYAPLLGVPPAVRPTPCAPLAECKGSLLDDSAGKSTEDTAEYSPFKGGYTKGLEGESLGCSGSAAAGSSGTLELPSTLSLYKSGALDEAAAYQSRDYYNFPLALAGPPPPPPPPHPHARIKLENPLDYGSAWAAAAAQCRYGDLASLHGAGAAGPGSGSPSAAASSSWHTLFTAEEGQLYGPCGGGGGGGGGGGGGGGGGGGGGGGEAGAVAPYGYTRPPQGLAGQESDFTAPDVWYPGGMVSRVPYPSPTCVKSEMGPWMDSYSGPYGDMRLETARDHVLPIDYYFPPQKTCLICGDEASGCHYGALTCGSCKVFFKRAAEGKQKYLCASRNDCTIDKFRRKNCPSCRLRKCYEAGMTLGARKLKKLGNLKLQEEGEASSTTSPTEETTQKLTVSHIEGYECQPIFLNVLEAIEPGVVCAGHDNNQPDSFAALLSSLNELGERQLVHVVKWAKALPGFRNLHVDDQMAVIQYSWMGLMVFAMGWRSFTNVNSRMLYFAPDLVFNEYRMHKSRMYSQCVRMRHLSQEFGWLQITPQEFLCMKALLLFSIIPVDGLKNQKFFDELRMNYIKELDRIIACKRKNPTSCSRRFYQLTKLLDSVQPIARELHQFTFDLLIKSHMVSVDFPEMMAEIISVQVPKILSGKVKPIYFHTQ

The target of one test is Androgen receptor (Homo sapiens) (UniProt P10275). Kind of test: qHTS assay to identify small molecule agonists of the androgen receptor (AR) signaling pathway using the MDA cell line (AID 743040; further: nearly all actives have a fitted effect of over 20% in size). The following applies: MDA-kb2 AR-luc cells, MMTV luciferase, 16 h; series mostly up to 70.3 µM. In a few lines:
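Luciferase agonist assay: 16 h compound exposure at 37C without CO2 in MDA-kb2 AR-luc cells, whose MMTV promoter responds to both AR and GR. Luminescence measured after 30 min room-temperature incubation with ONE-Glo.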
(qHTS replaces the single test concentration by a dilution series.)
For `O=C(NC(=O)c1c(F)cccc1F)Nc1cc(Cl)c(Oc2ncc(C(F)(F)F)cc2Cl)c(Cl)c1`, the Potency result is “inactive”.

Consider `N#CCC#N`, for which the Potency result was “inactive”.

Turning to `CO/N=C(/C(=O)OC)c1ccccc1COc1ccccc1C`, the Potency result is “inactive”.

Take `CCCCC(O)(Cn1cncn1)c1ccc(Cl)cc1Cl` (configuration not stated): the Potency entry is “inactive”.

Consider `O=C(CCl)c1ccc(Cl)cc1Cl`, for which the Potency result is “inactive”.

Consider `O=C(Nc1ccccc1)Nc1ccnc(Cl)c1`, for which the Potency entry is “inactive”.

As for `OC(c1ccc(Cl)cc1)(c1ccc(Cl)cc1)c1cccnc1`, the Potency result was “inactive”.

`CCOP(=S)(OCC)Oc1cc(Cl)c(Br)cc1Cl`: the Potency entry was “inactive”.

As to `N#Cc1cc(I)c(O)c(I)c1`, the Potency result is “inactive”.

For `C[N+](C)(C)CCCl`, the Potency result was “inactive”.

Consider `O=S1(=O)OC(c2cc(Br)c(O)c(Br)c2)(c2cc(Br)c(O)c(Br)c2)c2ccccc21`, for which the Potency entry is “inactive”.

As to `c1cc2ccc3cccc4ccc(c1)c2c34`, the Potency result is “inactive”.

Turning to `IC(I)=C(I)I`, the Potency entry is “inactive”.

System in the next test: not listed separately
The experiment in a line: qHTS assay to identify small molecule antagonists of the androgen receptor (AR) signaling pathway using the MDA cell line - cell viability counter screen (AID 743041; further: nearly all actives have a fitted effect of over 45% in size). The following applies: MDA-kb2 viability, CellTiter-Fluor, 16 h, cells co-treated with R1881 androgen agonist; series mostly up to 70.3 µM. In a few lines: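 Viability read by CellTiter-Fluor fluorescence in the same wells as the antagonist screen, added after 15.5 h of a 16 h, 37C exposure. Human breast carcinoma MDA-kb2 AR-luc cells, compounds co-dosed with agonist R1881.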
Turning to `O=C(NC(=O)c1c(F)cccc1F)Nc1cc(Cl)c(Oc2ncc(C(F)(F)F)cc2Cl)c(Cl)c1`, the Potency result is “inactive”.

With `CC(C)(CCl)C(=O)Cl`, the Potency result was “inactive”.

Turning to `CN1C(=O)C(O)N=C(c2ccccc2)c2cc(Cl)ccc21` (configuration not stated), the Potency result is “inactive”.

As to `C=CC[C@]1(O)CC[C@H]2[C@@H]3CCC4=CC(=O)CCC4=C3C=C[C@@]21C`, the Potency entry is “inactive”.

As to `CC(=O)c1cc2c(cc1C)C(C)(C)C(C)CC2(C)C` (configuration not stated), the Potency result is “inactive”.

In the case of `ClP(Cl)(Cl)(Cl)Cl`, the Potency result is “inactive”.

`N#CCC#N`: the Potency result was “inactive”.

In the case of `NC(=O)C(Cl)(Cl)Cl`, the Potency result was “inactive”.

For the compound `CCCN(CC1CC1)c1c([N+](=O)[O-])cc(C(F)(F)F)cc1[N+](=O)[O-]`, the Potency entry is “inactive”.

As to `CCCCC(O)(Cn1cncn1)c1ccc(Cl)cc1Cl` (configuration not stated), the Potency result is “inactive”.

Turning to `O=C(CCl)c1ccc(Cl)cc1Cl`, the Potency entry is “inactive”.

Consider `O=C1c2ccccc2C(=O)C1C(=O)C(c1ccccc1)c1ccccc1`, for which the Potency entry is “inactive”.

Turning to `O=C(CBr)c1ccccc1`, the Potency entry was “inactive”.

Regarding `OC(c1ccc(Cl)cc1)(c1ccc(Cl)cc1)c1cccnc1`, the Potency entry is “inactive”.

`CCOP(=S)(OCC)Oc1cc(Cl)c(Br)cc1Cl`: the Potency result is “inactive”.

As to `C[N+](C)(C)CCCl`, the Potency result is “inactive”.

Take `CN(C)c1ccc(N(C)C)cc1`: the Potency result is “inactive”.

Take `CC(C)(OO)c1ccccc1`: the Potency result was “inactive”.

`O=C1C(=O)c2cccc3cccc1c23`: the Potency result is “inactive”.

Turning to `Clc1cc(C(Cl)(Cl)Cl)cnc1Cl`, the Potency result is “inactive”.

In a further test the target is Androgen receptor (Homo sapiens) (UniProt P10275). Kind of test: qHTS assay to identify small molecule antagonists of the androgen receptor (AR) signaling pathway using the MDA cell line (AID 743042; further: nearly all actives have a fitted effect of over 55% in size; further: potency means the concentration at half of the fitted maximal effect). The following applies: MDA-kb2 AR-luc, MMTV luciferase, R1881 antagonist, 16 h; series mostly up to 70.3 µM. In a few lines:
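Antagonist mode: compounds plus R1881 agonist added to MDA-kb2 AR-luc cells, incubated 16 h at 37C. Luciferase reporter luminescence quantified, with multiplexed CellTiter-Fluor readout for cell viability.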
In the case of `N#CCC#N`, the Potency entry is “inactive”.

In the case of `CO/N=C(/C(=O)OC)c1ccccc1COc1ccccc1C`, the Potency was 27.3 µM (active).

For `O=C(CCl)c1ccc(Cl)cc1Cl`, the Potency result is “inactive”.

Take `O=C(Nc1ccccc1)Nc1ccnc(Cl)c1`: the Potency is 30.6 µM (active).

Consider `OC(c1ccc(Cl)cc1)(c1ccc(Cl)cc1)c1cccnc1`, for which the Potency is 61.1 µM (active).

Consider `CCOP(=S)(OCC)Oc1cc(Cl)c(Br)cc1Cl`, for which the Potency entry was “inactive”.

Turning to `C[N+](C)(C)CCCl`, the Potency entry is “inactive”.

On to `c1cc2ccc3cccc4ccc(c1)c2c34`, for which the Potency result was “inactive”.

For `IC(I)=C(I)I`, the Potency was 19.3 µM (active).
